{
  "source": "PubChem BioAssay AID602162",
  "about": "(NMMLSC, 2011)",
  "note": "Hit rate of the full screen: of about 360,000 compounds, about 690 (0.19%) were called active.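 Rule for the calls: active = fluorescence ratio to DMSO below 75%, the collection mean minus 3 SD; inconclusive = too few cells collected in the well; inactive = the rest.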 Many of the other results were omitted from the sample, so actives are more common in it than they were.",
  "data": [
    {"molecular_target": "ATP-binding cassette sub-family B member 6 (Homo sapiens) (UniProt Q9NP58)", "sequence (Q9NP58 whole entry, looked up)": "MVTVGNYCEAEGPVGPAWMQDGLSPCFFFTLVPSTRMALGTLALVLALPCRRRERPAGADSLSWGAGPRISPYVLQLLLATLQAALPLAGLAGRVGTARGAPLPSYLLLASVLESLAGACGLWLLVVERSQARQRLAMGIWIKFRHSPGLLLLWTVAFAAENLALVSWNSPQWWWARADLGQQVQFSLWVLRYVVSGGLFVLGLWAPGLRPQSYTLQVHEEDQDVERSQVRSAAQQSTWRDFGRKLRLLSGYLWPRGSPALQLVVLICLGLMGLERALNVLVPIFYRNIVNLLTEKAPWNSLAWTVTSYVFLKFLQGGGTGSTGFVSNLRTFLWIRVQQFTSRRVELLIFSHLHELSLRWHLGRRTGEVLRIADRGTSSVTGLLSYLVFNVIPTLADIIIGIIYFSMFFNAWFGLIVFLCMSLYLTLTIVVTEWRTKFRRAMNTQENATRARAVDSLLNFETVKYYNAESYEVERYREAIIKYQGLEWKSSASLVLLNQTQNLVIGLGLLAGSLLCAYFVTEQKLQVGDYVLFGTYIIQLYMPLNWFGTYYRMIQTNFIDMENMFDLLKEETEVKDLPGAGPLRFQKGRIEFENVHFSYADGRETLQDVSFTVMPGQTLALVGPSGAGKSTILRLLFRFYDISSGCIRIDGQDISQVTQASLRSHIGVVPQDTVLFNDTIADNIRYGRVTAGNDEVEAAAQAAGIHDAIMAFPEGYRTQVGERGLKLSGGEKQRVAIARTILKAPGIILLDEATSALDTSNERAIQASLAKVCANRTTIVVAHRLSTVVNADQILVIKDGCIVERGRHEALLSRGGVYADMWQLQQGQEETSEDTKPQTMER", "test": "blockers of ABCB6-driven porphyrin uptake – K562-ABCB6 cells, flow cytometry, MLPCN library, primary screen (AID 602162);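 note: signal is porphyrin accumulated inside mitochondria; 100% equals median channel fluorescence of DMSO control wells; lower ratio means ABCB6 inhibition with less porphyrin fluorescence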", "settings": "K562-ABCB6 porphyrin accumulation, 1 h, at 10 µM, stronger effect = lower value", "values": [
      {"smiles": "O=C(CSc1nnc(-c2cccnc2)n1CCc1ccccc1)NCc1ccccc1", "fluorescence ratio to DMSO": "110% (inactive)"},
      {"smiles": "CC(C)C(=O)N1CCN(c2nc(-c3ccccc3)c3c(c2C#N)CC(C)(C)OC3)CC1", "fluorescence ratio to DMSO": "111% (inactive)"},
      {"smiles": "O=S(=O)(c1ccc(F)cc1)n1ccc(-c2cnc(-c3ccccc3)s2)n1", "fluorescence ratio to DMSO": "91% (inactive)"},
      {"smiles": "Cc1cc(C)cc(NC(=O)NCc2ccccn2)c1", "fluorescence ratio to DMSO": "58% (active)"},
      {"smiles": "O=C1NC2(CCCCCC2)C(=O)N1CCS(=O)(=O)Oc1ccccc1", "fluorescence ratio to DMSO": "96% (inactive)"},
      {"smiles": "O=C(NCc1ccco1)C(c1ccncc1)N(C(=O)Cn1nnc2ccccc21)c1ccccc1", "note": "(configuration not stated)", "fluorescence ratio to DMSO": "94% (inactive)"},
      {"smiles": "O=C(Nc1ccccc1Cl)/C(Cl)=C(\\Cl)S(=O)c1ccccc1", "note": "(configuration not stated)", "fluorescence ratio to DMSO": "43% (active)"},
      {"smiles": "CCC(=O)N1CCCC1(C)C(=O)Nc1ccc2c(c1)CCN2C(C)=O", "note": "(configuration not stated)", "fluorescence ratio to DMSO": "72% (active)"},
      {"smiles": "O=S1(=O)CC(N2CCN(Cc3ccccc3F)CC2)CN1Cc1cn(Cc2cccc(C(F)(F)F)c2)nn1", "note": "(configuration not stated)", "fluorescence ratio to DMSO": "96% (inactive)"},
      {"smiles": "COc1ccccc1C(=O)Nn1cnnc1", "fluorescence ratio to DMSO": "100% (inactive)"},
      {"smiles": "CC1(C(=O)NS(=O)(=O)c2ccc3ccccc3c2)CCN1C(=O)C1(c2ccc(Cl)cc2)CCC1", "note": "(configuration not stated)", "fluorescence ratio to DMSO": "102% (inactive)"},
      {"smiles": "COC(=O)C(=Nc1ccccc1)/C(C(=O)C(=O)N(C)c1ccccc1)=C(\\O)c1ccc(Cl)cc1", "fluorescence ratio to DMSO": "94% (inactive)"},
      {"smiles": "CCOC(=O)C1CSC(CC(=O)Nc2ccc(OCC)cc2)C(=O)N1", "note": "(configuration not stated)", "fluorescence ratio to DMSO": "95% (inactive)"},
      {"smiles": "COc1ccc(CCNS(=O)(=O)c2ccc(C(=O)NCc3ccco3)cc2)cc1OC", "fluorescence ratio to DMSO": "100% (inactive)"},
      {"smiles": "COc1cc2c(cc1OC)C(c1cccc([N+](=O)[O-])c1)=NCC2", "fluorescence ratio to DMSO": "100% (inactive)"},
      {"smiles": "O=C(Nn1cnc2ccccc2c1=O)c1ccc([N+](=O)[O-])cc1Cl", "fluorescence ratio to DMSO": "98% (inactive)"},
      {"smiles": "OCCC1CN(Cc2ccc(Oc3ncccn3)cc2)CCN1CCc1ccccc1", "note": "(configuration not stated)", "fluorescence ratio to DMSO": "101% (inactive)"},
      {"smiles": "Cc1c(C(=O)NC(=S)NCc2cccnc2)oc2ccccc12", "fluorescence ratio to DMSO": "99% (inactive)"},
      {"smiles": "O=C(COc1nsnc1N1CCOCC1)Nc1ccccc1Cl", "fluorescence ratio to DMSO": "95% (inactive)"},
      {"smiles": "Cc1ccc(S(=O)(=O)N2CCC(Oc3ccc(-n4cnnn4)cc3)CC2)cc1", "fluorescence ratio to DMSO": "96% (inactive)"},
      {"smiles": "COc1ccc(S(=O)(=O)N2CCOCC2)cc1NC(=O)CSc1ncnc2ccccc12", "fluorescence ratio to DMSO": "92% (inactive)"},
      {"smiles": "Cc1ccn(-c2cccc(-n3ccc(C)n3)n2)n1", "fluorescence ratio to DMSO": "104% (inactive)"},
      {"smiles": "C[C@]12CCC(=O)C=C1C=CC1C2CC[C@@]2(C)C1CC[C@@]21CCC(=O)O1", "note": "(some centres not stated)", "fluorescence ratio to DMSO": "98% (inactive)"},
      {"smiles": "CCCCn1nc(C(=O)N2CCc3ccccc32)c2ccccc2c1=O", "fluorescence ratio to DMSO": "102% (inactive)"},
      {"smiles": "CCOC1=C2[C@H]([C@H]3C(=O)N(c4ccccc4)C(=O)[C@H]3C1)[C@@H](c1ccccc1)N(S(=O)(=O)c1ccc(C)cc1)[C@H]2c1ccccc1", "fluorescence ratio to DMSO": "104% (inactive)"},
      {"smiles": "COc1cc2[nH]c(=S)n(Cc3ccc(C)o3)c(=O)c2cc1OC", "fluorescence ratio to DMSO": "100% (inactive)"},
      {"smiles": "CCC(C)NC(=O)CN(C1CCCCC1)S(C)(=O)=O", "note": "(configuration not stated)", "fluorescence ratio to DMSO": "98% (inactive)"},
      {"smiles": "CCCOc1ccc(C(=O)C(CCC(CNCC)C(=O)c2ccc(OCCC)cc2)CNCC)cc1", "note": "(configuration not stated)", "fluorescence ratio to DMSO": "94% (inactive)"},
      {"smiles": "CC1CCN(C(NC(=O)c2ccco2)C(=O)c2ccccc2)CC1", "note": "(configuration not stated)", "fluorescence ratio to DMSO": "99% (inactive)"},
      {"smiles": "COc1ccccc1N1CCN(C(=O)c2cc(=O)c3cc(C)cc(C)c3o2)CC1", "fluorescence ratio to DMSO": "101% (inactive)"},
      {"smiles": "CCCCC(O)C1=C[N+](=O)CC=C1", "note": "(configuration not stated)", "fluorescence ratio to DMSO": "92% (inactive)"},
      {"smiles": "O=c1ccc2cc(S(=O)(=O)N3CCN(c4ccccc4)CC3)ccc2o1", "fluorescence ratio to DMSO": "98% (inactive)"},
      {"smiles": "CC(C)C[C@H](NC(=O)[C@@H]1O[C@H]1C(=O)O)C(=O)NCCCCN=C(N)N", "fluorescence ratio to DMSO": "94% (inactive)"},
      {"smiles": "Cc1ccccc1Cn1c(C)c(C(=O)NCc2cccc(C(F)(F)F)c2)sc1=O", "fluorescence ratio to DMSO": "98% (inactive)"},
      {"smiles": "CC(C)(C)Cc1c(C2CCCCC2)nc2ccc(Br)cn12", "fluorescence ratio to DMSO": "101% (inactive)"},
      {"smiles": "COc1ccc(OC)c(C(=O)NC(CC(N)=O)c2ccc(N3CCC(N4CCCCC4)CC3)c([N+](=O)[O-])c2)c1", "note": "(configuration not stated)", "fluorescence ratio to DMSO": "92% (inactive)"},
      {"smiles": "COc1c(O)ccc2c1CN1CCc3cc4c(cc3C1C2)OCO4", "note": "(configuration not stated)", "fluorescence ratio to DMSO": "102% (inactive)"},
      {"smiles": "CC1(C)Cc2c(C#N)c(SCc3nc4ccccc4[nH]3)nc(N3CCOCC3)c2CO1", "fluorescence ratio to DMSO": "74% (active)"},
      {"smiles": "COC(=O)c1cc(NC(=O)CN2CCC(C(N)=O)(N3CCCCC3)CC2)cc(C(=O)OC)c1", "fluorescence ratio to DMSO": "104% (inactive)"},
      {"smiles": "Fc1cccc(Cc2noc(CN3CCN(c4cnccn4)CC3)n2)c1", "fluorescence ratio to DMSO": "95% (inactive)"},
      {"smiles": "CS(=O)(=O)N(CC(=O)N1CCc2ccccc2C1)c1ccc(Br)cc1", "fluorescence ratio to DMSO": "95% (inactive)"},
      {"smiles": "Cc1cccc(OCCNC(=O)CSc2ccc(C(F)(F)F)cc2[N+](=O)[O-])c1", "fluorescence ratio to DMSO": "98% (inactive)"},
      {"smiles": "OCCC1CN(Cc2cnc(-c3ccccc3)s2)CCN1CCc1ccccc1", "note": "(configuration not stated)", "fluorescence ratio to DMSO": "73% (active)"},
      {"smiles": "O=C(Cc1cccs1)NCc1cccc(C(F)(F)F)c1", "fluorescence ratio to DMSO": "68% (active)"},
      {"smiles": "Nc1nc(COC(=O)CCC(=O)c2ccc(Cl)cc2)nc(Nc2ccccc2)n1", "fluorescence ratio to DMSO": "94% (inactive)"},
      {"smiles": "O=C(/C=C/c1ccccc1)Oc1coc(CSc2ncccn2)cc1=O", "fluorescence ratio to DMSO": "104% (inactive)"},
      {"smiles": "CCCOP(=O)(c1ccc(N(C)C)cc1)C(O)c1cc(OC)c(OC)c(OC)c1", "note": "(configuration not stated)", "fluorescence ratio to DMSO": "94% (inactive)"}
    ]}
  ]
}
